According to PubChem BioAssay (NCI):
About 83,000 compounds went through this panel and 20% of them were active in at least one assay; those are over-represented in the sample as a whole.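 Step 1: grow cells in 96-well plates. Step 2: add test compound at a single concentration. Step 3: incubate 48 h. Step 4: record percent growth.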 A number with no mark means an inactive call. Active and inactive are the calls of the source. How the source made its calls: active means growth percent below 10; inactive means the rest.

What was measured:
Assay in all cases: NCI-60 one-dose screen, 48 h (100 = growth as untreated, 0 = no growth, -100 = all killed)
SK-MEL-2 melanoma = conditions: 10 µM unless noted
SN12C renal = conditions: 10 µM unless noted
UO-31 renal = conditions: 10 µM unless noted
ACHN renal = conditions: 10 µM unless noted
CAKI-1 renal = conditions: 10 µM unless noted
A498 renal = conditions: 10 µM unless noted
CCRF-CEM leukemia = conditions: 10 µM unless noted
MOLT-4 leukemia = conditions: 10 µM unless noted
SR leukemia = conditions: 10 µM unless noted
RPMI-8226 leukemia = conditions: 10 µM
OVCAR-8 ovarian = conditions: 10 µM unless noted
OVCAR-5 ovarian = conditions: 10 µM unless noted
OVCAR-4 ovarian = conditions: 10 µM unless noted
SK-OV-3 ovarian = conditions: 10 µM
IGROV1 ovarian = conditions: 10 µM unless noted
OVCAR-3 ovarian = conditions: 10 µM unless noted
HS 578T breast = conditions: 10 µM unless noted
NCI/ADR-RES ovarian = conditions: 10 µM unless noted
TK-10 renal = conditions: 10 µM unless noted
EKVX NSCLC = conditions: 10 µM unless noted

Row | Compound | growth (SK-MEL-2 melanoma) | growth (SN12C renal) | growth (UO-31 renal) | growth (ACHN renal) | growth (CAKI-1 renal) | growth (A498 renal) | growth (CCRF-CEM leukemia) | growth (MOLT-4 leukemia) | growth (SR leukemia) | growth (RPMI-8226 leukemia) | growth (OVCAR-8 ovarian) | growth (OVCAR-5 ovarian) | growth (OVCAR-4 ovarian) | growth (SK-OV-3 ovarian) | growth (IGROV1 ovarian) | growth (OVCAR-3 ovarian) | growth (HS 578T breast) | growth (NCI/ADR-RES ovarian) | growth (TK-10 renal) | growth (EKVX NSCLC)
1 | Cn1c2ccccc2c2nn(Cc3ccccc3)c(=O)nc21 | 103% | 107% | 75.1% | 88.5% | 94.7% | 104% | 102% | 105% | 97.7% | 101% | 107% | 92.8% | 111% | 105% | 120% | 107% | 106% | 109% |  | 
2 | C[C@@H](Oc1cc(-c2cnn(C3CC4(CCCNC4)C3)c2)cnc1N)c1c(Cl)ccc(F)c1Cl (stereo not given in full) | -47.8% (active) | 21.7% | 29.7% | 29.5% | 56.6% | -10.4% (active) | -6.75% (active) | -7.46% (active) | -3.47% (active) | -0.0926% (active) | 43.4% | 34.3% | 37.2% | 78% | 48.9% | 52% | 30.5% | 46.1% |  | 
3 | Cn1c2c(cc(S(=O)(=O)c3ccccc3)c1=O)CCc1c-2cnn1-c1cccc(Cl)c1 | 107% | 90.3% | -84.5% (active) | -87.9% (active) | -58% (active) | 71.4% | 90.9% |  |  | 82.6% |  | 93% |  | 86.8% | 97.5% | 98.1% | 92% | 90.6% | 86.5% | 
4 | O=C1/C(=C/c2ccc(F)cc2)CN(Cc2cn(CCNc3ccnc4cc(Cl)ccc34)nn2)C/C1=C\c1ccc(F)cc1 | -63.7% (active) | -75% (active) | -95.8% (active) | -100% (active) | 1.43% (active) | -79.3% (active) |  | -18.4% (active) | -23.7% (active) | -31% (active) | -5.64% (active) | -57.6% (active) |  | -27.1% (active) | 0.407% (active) | -39.7% (active) | 18.2% | 4.23% (active) | -20.3% (active) | 
5 | COc1ccc(NC(=O)COc2ccccc2)c(C(N)=O)c1 | 35.9% | 44.4% | 57% | 55.7% | 49% | 9.39% (active) | 6.03% (active) | 20.1% | 24.5% | 11.9% | 35.2% | 43.6% | 87.7% | 4.18% (active) | 46% | 0.699% (active) | 27.9% | 5.8% (active) |  | 
6 | NC(=O)c1cc(I)ccc1NC(=O)COc1ccccc1 | 34.5% | 37.4% | 52.7% | 43.8% | 55.1% | 4.14% (active) | 4.81% (active) | 4.74% (active) | 20.2% | 9.76% (active) | 15.9% | 39.1% |  | -2.65% (active) | 44.2% | 12% | 36.6% | 4.28% (active) |  | 
7 | ONc1nc(NO)c2[nH]cnc2n1 | 96% | 80.7% | 52.6% | 60.9% | 64.1% | 78.7% | 12.7% | 9.57% (active) | 21.3% | 45.1% | 58.3% | 89.5% | 84.7% | 97.1% | 86.9% | 87.8% | 108% | 74.7% |  | 
8 | CCC(C)Oc1cc(/C=N/NC(=O)c2cnn3c2NC(c2ccccc2)C3)ccc1OC (stereo not given) | 35.6% | 47% | 53.8% | 40.7% | 35.9% |  | 23.1% | 24.9% | 25.8% | 45.7% | 47.2% | 61.3% | 48.3% |  | 48.1% | 2.52% (active) | -15.1% (active) | 18.6% | 70.7% | 
9 | C=CC(=O)N1CC2(CC(n3nc(-c4ccc(Oc5ccccc5)cc4)c4c(N)ncnc43)C2)C1 | 28.6% | 17.1% | 15.2% | 5.33% (active) | 8.28% (active) | -71.7% (active) | 54.3% | 17% | 31.5% | 41% | 28.7% | 54.8% | 27.4% | 5.31% (active) | 10.7% | 30.9% | -11.6% (active) | 41.6% |  | 
10 | COc1cc(NC(=O)COc2ccccc2)c(C(N)=O)cc1OC | 9.86% (active) | 44.7% | 51.3% | 54.9% | 37.1% | 4.84% (active) | 6.33% (active) | 26.9% | 23.3% | 9.18% (active) | 34.2% | 48.8% | 93.9% | 30.4% | 43.9% | 6.16% (active) | 29.6% | 10.2% |  | 
11 | C[C@]1(CO)C[C@@H](O)C[C@]2(C)[C@@H]1CC[C@@]13C[C@@H]4[C@@H](C[C@H]12)[C@]4(C)C3 | 102% | 99.1% | 83.9% | 97.7% | 89.5% |  | 116% | 108% | 118% | 114% | 105% | 97.6% | 104% |  | 106% | 113% | 102% | 105% | 103% | 
12 | FC(F)(F)c1cc(CNc2ncc(Br)c(Cl)n2)cc(C(F)(F)F)c1 | 94% | 99.7% | 83.3% | 104% |  | 96.7% | 83.2% | 86% | 85.8% | 88.5% | 101% | 102% | 102% | 92.5% | 91.7% | 120% | 99.4% | 93.2% | 97.9% | 
13 | O=S(=O)(Nc1ccccc1Cl)c1ccc(-c2cnc(C3CC3)o2)cc1 | 39% | 48.3% | 49.8% | 49.8% | 38.1% |  | 17.4% | 40.9% | 41.5% | 27.9% | 33.8% | 38.3% | 50% |  | 33.1% | -32.1% (active) |  | 8.53% (active) | 61.9% | 
14 | COc1ccc(/C=N/NC(=O)c2cnn(CC(O)Cc3ccccc3)c2N)cc1OC1CCCC1 (stereo not given) | 108% | 95.4% | 92.1% | 87.5% | 77.9% |  | 70.9% | 66.6% |  | 55.4% | 78.6% | 102% | 75.8% |  | 105% |  | 79% | 88.3% | 99.4% | 
15 | FCOC(C(F)(F)F)C(F)(F)F |  | 113% | 87% | 104% | 98.5% | 95.3% | 101% | 97.3% | 86.2% |  | 107% | 103% | 121% | 98% | 111% | 107% | 107% | 106% | 91.1% | 107%
16 | O=C1/C(=C/c2ccccc2F)CNC/C1=C\c1ccccc1F |  | -51.1% (active) | -89.6% (active) | -48.9% (active) | -52.5% (active) | -38.8% (active) | -36.3% (active) | -32.5% (active) | -2.72% (active) | -27.8% (active) | 2.92% (active) | -41.3% (active) | 6.6% (active) | -45.1% (active) | -6.61% (active) | -68.6% (active) | 24.5% | 10.9% | -4.87% (active) | 22.4%
17 | O=C1N/C(=C\c2ccccc2)c2ncccc21 |  | 100% | 69% | 103% | 93.6% | 123% | 97.7% |  | 76.4% | 106% | 110% | 118% | 95.5% | 89.9% | 92.3% | 99.2% | 120% | 103% | 121% | 93.1%
